Nine compounds from PubChem BioAssay (NCI) can be followed below.

What all share (test): NCI-60 one-dose screen, 48 h (100 = growth as untreated, 0 = no growth, -100 = all killed)
Common to all, as to details: 10 µM

Assay [1] has as its system SR leukemia.
Assay [2] concerns RPMI-8226 leukemia.
For assay [3], the system named is OVCAR-8 ovarian.
For assay [4], the system named is OVCAR-5 ovarian.
The test system of assay [5] is OVCAR-4 ovarian.
Assay [6] concerns SK-OV-3 ovarian.
Assay [7] concerns OVCAR-3 ovarian.
Assay [8] relates to HS 578T breast.
The test system of assay [9] is NCI/ADR-RES ovarian.
The subject of assay [10] is T-47D breast.
Assay [11] concerns BT-549 breast.
The test system of assay [12] is MDA-MB-435 melanoma.
Assay [13] has as its system SW-620 colon.
For assay [14], the system named is HCT-116 colon.
Assay [15] relates to HCC-2998 colon.
Assay [16] has as its system KM12 colon.
The test system of assay [17] is IGROV1 ovarian.
Assay [18] has as its system MCF7 breast.

Molecules are shown by their SMILES. The panel holds about 83,000 compounds, 20% with a hit somewhere; the sample as a whole holds those more often.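 Cells were grown in 96-well plates and exposed to the test compound at a single concentration for 48 hours; results are reported as percent growth, with values below 10 considered active.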 A number with no mark means an inactive call. Calls of active or inactive are those of the source.

For `CCOc1ccc(-n2cc(-c3ccc(N(C)C)cc3)[n+]3c2CCCCC3)cc1`, the growth in assay [1] was 27.3%; in [2], 6.41% (active); in [3] it was 12.2%; in [4], 40%; in assay [5], 9.15% (active); in assay [6], -5.85% (active). Moreover, the growth was 21.8% in assay [7]; 28.5% in assay [8]; 92.8% in assay [9]; 0.571% (active) in assay [10]; -1.7% (active) in assay [11]; 15.1% in [12]. Moreover, the growth in assay [13] is 19.1%; in assay [14], 0.582% (active); in assay [15], 21.3%; in assay [16], 14.3%.
Consider `CC(C)OCc1cc(CN2CCN(c3cccc(Cl)c3)CC2)c(O)c2ncccc12`, for which the growth in assay [1] is -30.6% (active); in assay [2], -25% (active); in assay [3] it was -15.2% (active); in assay [4], 38.3%; in assay [5] it was 15.7%; in assay [17], 8.86% (active). The growth is 2.88% (active) in assay [7]; -0.795% (active) in [8]; -27.3% (active) in assay [9]; 3.25% (active) in [10]; -46% (active) in [11]; -28.5% (active) in [12]. Further, the growth in assay [13] was -3.23% (active); in assay [18] it was 4.89% (active); in assay [14] it was -55.5% (active); in assay [15] it was -21.6% (active); in assay [16] it was -23% (active).
On to `Cc1cc(C)c2nc(C)c(C)[n+]([O-])c2c1`, for which the growth is 82.3% in assay [1]; 90.7% in assay [2]; 94% in [3]; 99.6% in assay [4]; 107% in assay [5]; 85.4% in assay [6]. For the same compound, the growth was 110% in assay [7]; 112% in assay [8]; 104% in assay [9]; 94.9% in assay [10]; 106% in [11]; 111% in assay [12]. The growth in assay [13] was 114%; in assay [18], 95.6%; in assay [14] it was 97.3%; in assay [15] it was 97.9%; in assay [16], 106%.
For the compound `CCCCCCN=C(N)CCCCCCCCCCC(N)=NCCCCCC`, the growth was 61.7% in assay [1]; 28.8% in assay [2]; 21.8% in assay [3]; 49.1% in assay [4]; 27.6% in assay [5]; 31.3% in assay [6]. The growth was 20% in [7]; 26.6% in assay [8]; 84% in [9]; 12.2% in [10]; 39.4% in [11]; 38.9% in assay [12]. The growth is 22.4% in assay [13]; 14.9% in assay [18]; 16.5% in [14]; 35.7% in assay [15]; 34.8% in assay [16].
`O=C(CSc1nnc(-c2ccc(Cl)cc2)o1)c1ccccc1`: the growth in [1] was 94%; in assay [2] it was 96.4%; in assay [3] it was 96.2%; in [4], 97.7%; in [5] it was 112%; in assay [6], 102%. The growth in assay [7] was 102%; in assay [8] it was 101%; in [9], 94.9%; in assay [10] it was 93%; in assay [11], 98.3%; in assay [12], 109%. The growth is 107% in assay [13]; 102% in assay [18]; 92.2% in assay [14]; 87.5% in assay [15]; 96.3% in assay [16].
As for `Cc1nc2ccc(-n3c(-c4ccc(Cl)cc4)nc4ccccc4c3=O)cc2n1Cc1ccccc1`, the growth was 86.7% in assay [1]; 64.6% in [2]; 93.4% in assay [3]; 118% in [4]; 90.7% in assay [5]; 87.3% in assay [6]. The growth in assay [7] is 99.6%; in [8], 101%; in assay [9], 94.9%; in assay [10] it was 78.8%; in assay [11], 83.3%; in [12], 97.2%. Moreover, the growth in [13] was 93.7%; in assay [18], 85%; in assay [14], 93%; in assay [15] it was 107%; in assay [16] it was 97.8%.
On to `CCCCCCCCCCSC(=N)N` (tested in a mixture with another compound), for which the growth was -26.7% (active) in assay [1]; 38% in [2]; 81.6% in assay [3]; 101% in [4]; 90% in [5]; 68% in assay [17]. In addition, the growth in assay [7] was 76.1%; in [8], 81.9%; in [9], 82.5%; in [10], 28%; in assay [11], 75%; in assay [12], 79.6%. Moreover, the growth is 38.6% in assay [13]; 36.6% in [18]; 55.6% in [14]; -57.9% (active) in assay [15]; 45.3% in [16].
In the case of `CN(C)c1ccc2c(c1)OC(N)=C(C#N)C2c1ccc2c(c1)CCCN2C` (configuration not stated), the growth in assay [1] is 29.5%; in [2], 34.5%; in assay [3] it was 30.9%; in [4] it was 78.2%; in assay [5] it was 56.3%; in assay [6], 24.4%. Also, the growth in assay [7] was 3.67% (active); in assay [8], 20.1%; in [9], 0.712% (active); in [10], 44.5%; in assay [11], 49.4%; in [12], -5.69% (active). Besides, the growth in assay [13] is 35%; in [18] it was 18.1%; in [14], 7.88% (active); in assay [15], 26.7%; in assay [16] it was 23.1%.
`COC(=O)[C@]12CC[C@@H](C)[C@H](C)[C@@H]1C1=CC[C@@H]3[C@@]4(C)CC(=O)[C@H](O)[C@@]5(C)COC(=C45)C[C@@]3(C)[C@]1(C)CC2`: the growth in [1] was -31.7% (active); in assay [2], -32% (active); in [3], -45.2% (active); in assay [4], -40.4% (active); in assay [5], -85.3% (active); in [17] it was -44.9% (active). Besides, the growth is -84.7% (active) in assay [7]; -5.08% (active) in assay [8]; -59.7% (active) in assay [9]; -37.3% (active) in [10]; -61.7% (active) in assay [11]; -27.6% (active) in assay [12]. Further, the growth was -60% (active) in [13]; -45.8% (active) in assay [18]; -76.2% (active) in assay [14]; -88.1% (active) in assay [15]; -64.1% (active) in [16].
